# From PubChem BioAssay (Tox21)
# Values joined by “and” are separate entries in the source; they are usually repeats but may differ in a detail not shown here. Identical values can stand only once. Results filed as inconclusive are left out. Entries that show only a call come without a potency. Where a structure was tested more than once in an assay, its records may differ in their call. Active and inactive are the calls of the source. Unless noted, the call rests on the fitted dose curve; in most records, active means well fitted curve in the direction sought with a large enough effect in the repeat runs; inconclusive means weak or mixed curves; inactive means no such curve, though single readings can be large; an effect the other way counts as inactive or inconclusive.
# Legend:
# [1] = target: Acetylcholinesterase (Homo sapiens) (UniProt P22303); test: Acetylcholinesterase (AChE) small molecule antagonists: enzyme-based qHTS assay with human liver microsomes (AID 1347399; calls by dose curve; further: nearly all actives have a fitted effect of over 60% in size); conditions: Potency: qHTS inhibition
# Procedure, shortened: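 Recombinant human AChE (50 mU/mL in the enzyme mix) and human liver microsomes (0.25 mg/mL final) were preincubated with compound and NADPH (0.25 mg/mL final) for 30 min at 37 C. Acetylthiocholine/DTNB was then added; thiocholine was read colorimetrically after 10 min at room temperature.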
# [2] = target: Cytochrome P450 2D6 (Homo sapiens) (UniProt P10635); test: Cytochrome P450 Family 2 Subfamily D Member 6 (CYP2D6) small molecule antagonists: luciferase reporter qHTS assay (AID 1671196); further: nearly all actives have a fitted effect of over 50% in size
# Procedure, shortened: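 Chemicals tested for interference with CYP2D6 activity; proluciferin substrate, NADPH regeneration, 1 h at room temperature, luminescent detection.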
# [3] = target: Cytochrome P450 2C19 (Homo sapiens) (UniProt P33261); test: Cytochrome P450 Family 2 Subfamily C Member 19 (CYP2C19) small molecule antagonists: luciferase reporter qHTS assay (AID 1671197); further: nearly all actives have a fitted effect of over 65% in size
# Procedure, shortened: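 P450-Glo CYP2C19 system: enzyme-substrate mix with compound 10 min at room temperature, then NADPH regeneration solution, 1 h at 37C. Proluciferin-to-luciferin conversion detected by luminescence after 20 min with detection reagent; ketoconazole as positive control.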
# [4] = target: Cytochrome P450 2C9 (Homo sapiens) (UniProt P11712); test: Cytochrome P450 Family 2 Subfamily C Member 9 (CYP2C9) small molecule antagonists: luciferase reporter qHTS assay (AID 1671198); further: nearly all actives have a fitted effect of over 50% in size
# Procedure, shortened: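 Enzyme-substrate mix preincubated with compound 10 min at room temperature; reaction started with NADPH regeneration solution, 1 h 37C. Luminescent luciferin product read after 20 min detection reagent.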
# [5] = target: Cytochrome P450 1A2 (Homo sapiens) (UniProt P05177); test: Cytochrome P450 Family 1 Subfamily A Member 2 (CYP1A2) small molecule antagonists: luciferase reporter qHTS assay (AID 1671199); further: nearly all actives have a fitted effect of over 50% in size
# Procedure, shortened: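 Read-out is luminescence from luciferin detection reagent (20 min) proportional to CYP1A2 activity; compounds in DMSO preincubated 10 min with enzyme and proluciferin substrate, then NADPH regeneration solution, 1 h, room temperature.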
# [6] = target: Voltage-gated inwardly rectifying potassium channel KCNH2 (Homo sapiens) (UniProt Q12809); test: Human Ether-a-go-go-Related Gene (hERG) channel small molecule antagonists: fluorescence cell-based qHTS assay (AID 1671200); further: nearly all actives have a fitted effect of over 50% in size
# Procedure, shortened: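 Read-out: thallium influx as a surrogate for potassium, tracked as fluorescence (480 nm ex/540 nm em) every second for 2 min after Stimulus Buffer addition in dye-loaded hERG-U2OS cells.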
# [7] = target: Cytochrome P450 3A4 (Homo sapiens) (UniProt P08684); test: Cytochrome P450 Family 3 Subfamily A Member 4 (CYP3A4) small molecule antagonists: luciferase reporter qHTS assay (AID 1671201); further: nearly all actives have a fitted effect of over 50% in size
# Procedure, shortened: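 Luminescent readout (RLU) proportional to CYP3A4 activity, from luciferin generated off a proluciferin substrate. Enzyme–substrate mix plus compound 10 min at room temp, NADPH regeneration 1 h, detection reagent 20 min.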
# Potency means the concentration at half of the fitted maximal effect.
# Chain of Cytochrome P450 2C19 (Homo sapiens) (P33261 whole entry, looked up): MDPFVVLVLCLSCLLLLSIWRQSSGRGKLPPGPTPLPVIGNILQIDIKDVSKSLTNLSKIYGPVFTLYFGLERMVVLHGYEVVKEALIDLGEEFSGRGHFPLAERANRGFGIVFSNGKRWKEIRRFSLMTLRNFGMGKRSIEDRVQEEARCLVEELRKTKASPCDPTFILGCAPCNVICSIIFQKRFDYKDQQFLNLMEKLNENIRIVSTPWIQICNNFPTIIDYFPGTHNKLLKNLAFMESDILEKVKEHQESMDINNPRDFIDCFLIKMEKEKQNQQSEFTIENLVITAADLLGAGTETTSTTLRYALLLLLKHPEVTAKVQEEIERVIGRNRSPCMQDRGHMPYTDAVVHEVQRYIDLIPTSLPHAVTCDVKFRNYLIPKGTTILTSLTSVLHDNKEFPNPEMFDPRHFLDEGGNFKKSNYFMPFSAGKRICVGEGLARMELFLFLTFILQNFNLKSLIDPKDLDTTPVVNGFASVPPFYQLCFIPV
# Chain of Cytochrome P450 2C9 (Homo sapiens) (P11712 whole entry, looked up): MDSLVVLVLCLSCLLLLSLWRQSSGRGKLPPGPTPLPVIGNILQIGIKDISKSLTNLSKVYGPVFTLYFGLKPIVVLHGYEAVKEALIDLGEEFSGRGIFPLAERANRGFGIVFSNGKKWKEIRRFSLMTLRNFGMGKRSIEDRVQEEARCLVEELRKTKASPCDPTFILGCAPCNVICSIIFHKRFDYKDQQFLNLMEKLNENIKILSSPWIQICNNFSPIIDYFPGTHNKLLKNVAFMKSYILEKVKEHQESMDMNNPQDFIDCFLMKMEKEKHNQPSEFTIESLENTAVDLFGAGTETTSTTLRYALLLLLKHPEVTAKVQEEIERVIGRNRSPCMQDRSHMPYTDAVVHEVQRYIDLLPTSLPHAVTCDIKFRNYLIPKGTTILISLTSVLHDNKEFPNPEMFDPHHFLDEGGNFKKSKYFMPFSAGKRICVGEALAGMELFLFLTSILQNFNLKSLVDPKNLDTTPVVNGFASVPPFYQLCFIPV
# Chain of Cytochrome P450 1A2 (Homo sapiens) (P05177 whole entry, looked up): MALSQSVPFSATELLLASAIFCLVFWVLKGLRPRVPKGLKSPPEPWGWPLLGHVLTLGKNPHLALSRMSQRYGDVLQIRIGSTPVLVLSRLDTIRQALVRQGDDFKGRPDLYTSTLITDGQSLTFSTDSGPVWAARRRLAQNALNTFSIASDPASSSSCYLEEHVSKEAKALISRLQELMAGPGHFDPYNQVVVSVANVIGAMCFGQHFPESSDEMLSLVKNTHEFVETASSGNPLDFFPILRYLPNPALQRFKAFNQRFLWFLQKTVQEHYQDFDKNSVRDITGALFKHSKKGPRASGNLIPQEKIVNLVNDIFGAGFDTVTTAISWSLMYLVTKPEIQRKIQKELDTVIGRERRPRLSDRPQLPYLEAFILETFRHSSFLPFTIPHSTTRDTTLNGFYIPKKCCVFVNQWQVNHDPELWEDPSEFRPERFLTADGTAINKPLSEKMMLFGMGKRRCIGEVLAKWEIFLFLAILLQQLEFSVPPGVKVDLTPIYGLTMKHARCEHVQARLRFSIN
# Chain of Cytochrome P450 2D6 (Homo sapiens) (P10635 whole entry, looked up): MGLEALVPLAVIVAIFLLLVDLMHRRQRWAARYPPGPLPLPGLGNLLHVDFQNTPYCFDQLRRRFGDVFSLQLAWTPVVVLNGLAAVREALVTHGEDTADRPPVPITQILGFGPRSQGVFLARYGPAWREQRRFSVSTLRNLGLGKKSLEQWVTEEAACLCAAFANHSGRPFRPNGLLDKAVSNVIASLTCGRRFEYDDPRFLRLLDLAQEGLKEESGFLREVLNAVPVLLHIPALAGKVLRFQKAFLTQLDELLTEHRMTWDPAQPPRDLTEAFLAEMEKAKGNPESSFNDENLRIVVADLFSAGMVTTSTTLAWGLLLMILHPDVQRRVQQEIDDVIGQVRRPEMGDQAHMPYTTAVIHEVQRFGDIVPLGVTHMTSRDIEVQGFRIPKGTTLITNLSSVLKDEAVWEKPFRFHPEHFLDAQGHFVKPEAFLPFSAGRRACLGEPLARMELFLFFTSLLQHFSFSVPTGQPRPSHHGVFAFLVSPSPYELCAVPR
# Chain of Voltage-gated inwardly rectifying potassium channel KCNH2 (Homo sapiens) (Q12809 whole entry, looked up): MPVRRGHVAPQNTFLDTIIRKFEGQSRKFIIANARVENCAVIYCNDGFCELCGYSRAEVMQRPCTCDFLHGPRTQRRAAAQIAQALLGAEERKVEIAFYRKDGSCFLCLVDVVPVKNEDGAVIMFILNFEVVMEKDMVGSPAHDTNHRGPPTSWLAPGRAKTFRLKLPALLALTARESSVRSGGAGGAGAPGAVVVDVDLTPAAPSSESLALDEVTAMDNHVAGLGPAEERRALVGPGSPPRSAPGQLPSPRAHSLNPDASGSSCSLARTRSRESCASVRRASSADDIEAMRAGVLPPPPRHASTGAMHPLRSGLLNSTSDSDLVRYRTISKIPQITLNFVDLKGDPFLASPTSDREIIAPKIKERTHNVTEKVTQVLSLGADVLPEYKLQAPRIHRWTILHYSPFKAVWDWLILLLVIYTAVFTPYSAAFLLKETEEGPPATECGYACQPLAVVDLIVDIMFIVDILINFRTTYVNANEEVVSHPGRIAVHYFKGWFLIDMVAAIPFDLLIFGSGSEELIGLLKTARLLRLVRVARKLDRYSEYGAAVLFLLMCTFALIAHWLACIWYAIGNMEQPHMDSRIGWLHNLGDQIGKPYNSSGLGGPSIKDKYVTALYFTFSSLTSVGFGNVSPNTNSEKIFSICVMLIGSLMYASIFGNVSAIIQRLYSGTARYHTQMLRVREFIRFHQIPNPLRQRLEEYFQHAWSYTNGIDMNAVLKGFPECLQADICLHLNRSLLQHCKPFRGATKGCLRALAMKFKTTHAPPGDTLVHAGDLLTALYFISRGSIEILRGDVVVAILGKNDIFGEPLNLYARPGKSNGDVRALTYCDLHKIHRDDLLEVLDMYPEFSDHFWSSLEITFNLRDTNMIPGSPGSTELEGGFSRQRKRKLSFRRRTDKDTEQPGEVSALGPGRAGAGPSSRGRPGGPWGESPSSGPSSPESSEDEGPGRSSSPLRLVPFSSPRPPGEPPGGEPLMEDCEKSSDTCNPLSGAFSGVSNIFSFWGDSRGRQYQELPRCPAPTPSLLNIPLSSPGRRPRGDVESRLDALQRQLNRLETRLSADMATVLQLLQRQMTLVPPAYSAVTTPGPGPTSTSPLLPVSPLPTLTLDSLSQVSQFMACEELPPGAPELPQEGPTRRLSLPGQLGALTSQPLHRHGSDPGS
# Chain of Cytochrome P450 3A4 (Homo sapiens) (P08684 whole entry, looked up): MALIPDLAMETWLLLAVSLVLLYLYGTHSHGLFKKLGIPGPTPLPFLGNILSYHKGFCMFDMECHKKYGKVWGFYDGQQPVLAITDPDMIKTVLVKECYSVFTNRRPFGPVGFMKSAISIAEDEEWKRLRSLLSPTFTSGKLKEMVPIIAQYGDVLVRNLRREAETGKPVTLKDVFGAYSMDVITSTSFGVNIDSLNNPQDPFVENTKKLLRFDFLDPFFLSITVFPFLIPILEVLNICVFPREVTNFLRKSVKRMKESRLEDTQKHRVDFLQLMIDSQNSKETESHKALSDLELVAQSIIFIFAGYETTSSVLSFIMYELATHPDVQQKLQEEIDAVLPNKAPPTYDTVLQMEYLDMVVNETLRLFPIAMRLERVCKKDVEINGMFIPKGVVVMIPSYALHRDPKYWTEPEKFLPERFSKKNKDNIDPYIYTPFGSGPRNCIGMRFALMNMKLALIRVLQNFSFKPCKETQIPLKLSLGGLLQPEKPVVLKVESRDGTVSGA
# Chain of Acetylcholinesterase (Homo sapiens) (P22303 whole entry, looked up): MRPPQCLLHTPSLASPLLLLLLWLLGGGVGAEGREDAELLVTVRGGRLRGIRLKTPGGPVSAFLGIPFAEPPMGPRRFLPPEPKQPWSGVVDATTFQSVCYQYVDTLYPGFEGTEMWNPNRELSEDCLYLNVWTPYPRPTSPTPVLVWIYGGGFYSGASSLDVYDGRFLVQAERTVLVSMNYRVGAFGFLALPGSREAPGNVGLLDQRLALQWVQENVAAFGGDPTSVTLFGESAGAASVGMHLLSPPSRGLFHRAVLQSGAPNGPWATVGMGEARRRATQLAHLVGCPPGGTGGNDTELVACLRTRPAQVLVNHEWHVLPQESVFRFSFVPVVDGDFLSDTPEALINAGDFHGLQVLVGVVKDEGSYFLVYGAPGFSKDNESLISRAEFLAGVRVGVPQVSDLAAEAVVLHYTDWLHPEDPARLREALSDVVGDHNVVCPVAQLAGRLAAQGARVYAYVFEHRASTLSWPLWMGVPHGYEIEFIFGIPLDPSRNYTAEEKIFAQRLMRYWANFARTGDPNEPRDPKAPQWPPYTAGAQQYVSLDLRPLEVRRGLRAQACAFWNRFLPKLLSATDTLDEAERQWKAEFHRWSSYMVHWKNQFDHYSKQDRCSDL
SMILES,Potency [1],Potency [2],Potency [3],Potency [4],Potency [5],Potency [6],Potency [7]
Clc1ccc(C(Cl)(Cl)Cl)cc1,inactive,inactive,inactive and 28.3 µM (active),inactive,inactive,inactive,inactive
CCCCOC(=O)COC(=O)c1ccccc1C(=O)OCCCC,inactive,,7.93 µM (active) and 11.2 µM (active),6.3 µM (active) and 7.1 µM (active),11.2 µM (active) and 20 µM (active),,22.3 µM (active) and 35.6 µM (active)
CCNCC,,inactive,inactive,inactive,inactive and 28.3 µM (active),inactive,inactive
CCC/C=N/O,inactive,inactive,inactive,inactive,inactive,inactive,inactive
O=[N+]([O-])c1ccc(Cl)c([N+](=O)[O-])c1,inactive,,40.6 µM (active) and 79.6 µM (active),,12.8 µM (active) and 11.2 µM (active),inactive,inactive
CC(C)(C#N)N=NC(C)(C)C#N,inactive,inactive,inactive,inactive,inactive,inactive,inactive
Nc1ccc2ccccc2c1,inactive,24.3 µM (active) and 15.9 µM (active),9.69 µM (active) and 31.7 µM (active),27.3 µM (active) and 31.7 µM (active),1.72 µM (active) and 2 µM (active),inactive,19.3 µM (active) and 17.8 µM (active)
CC1(C)C(C(=O)OC(C#N)c2cccc(Oc3ccccc3)c2)C1(C)C (stereo not drawn),inactive,inactive,9 µM (active) and 22.4 µM (active),11.3 µM (active) and 7.96 µM (active),,inactive,inactive
Cn1c(-c2ccccc2)cc(-c2ccccc2)[n+]1C,inactive,502 nM (active) and 1 µM (active),inactive,inactive and 35.6 µM (active),inactive,43.6 µM (active),inactive
CNC(=O)Oc1cccc2c1OC(C)(C)C2,5.14 µM (active) and 1.59 µM (active),inactive,72.5 µM (active),,,inactive,inactive
COP(=O)(NC(C)=O)SC (stereo not drawn),inactive,inactive,71.1 µM (active) and inactive,inactive,,inactive,inactive
COP(=S)(OC)SCn1nnc2ccccc2c1=O,inactive,55.3 µM (active) and 39.9 µM (active),1.1 µM (active) and 894 nM (active),5.53 µM (active) and 3.99 µM (active),27.7 µM (active) and 28.3 µM (active),inactive,7.81 µM (active) and 11.2 µM (active)
COc1ccc(O)c(C(C)(C)C)c1,inactive,,7.99 µM (active) and 5.64 µM (active),25.3 µM (active) and 31.7 µM (active),39.9 µM (active),inactive,
O=[N+]([O-])c1ccc(Nc2ccccc2)cc1,inactive,32 µM (active) and 35.6 µM (active),8.03 µM (active) and 20 µM (active),32 µM (active) and 35.6 µM (active),12.7 µM (active) and 22.4 µM (active),inactive,inactive
CCOS(=O)(=O)OCC,inactive,inactive,79.8 µM (active) and inactive,71.1 µM (active) and inactive,35.6 µM (active) and inactive,inactive,inactive
NN=C(N)N,,inactive,44.8 µM (active) and inactive,inactive,31.7 µM (active) and 27.5 µM (active),inactive,inactive
CC(C)Nc1ccc(Nc2ccccc2)cc1,inactive,8.91 µM (active) and 10 µM (active),3.16 µM (active) and 3.99 µM (active),501 nM (active) and 1.12 µM (active),35.5 µM (active) and 35.6 µM (active),24.4 µM (active),12.6 µM (active) and 28.3 µM (active)
CC1=C(C(=O)Nc2ccccc2)SCCO1,inactive,,36.2 µM (active) and 22.4 µM (active),11.2 µM (active),12.8 µM (active) and 12.6 µM (active),inactive,inactive
